# In PubChem BioAssay (EPA / NIEHS):
# Records with an inconclusive call do not appear. Calls of active or inactive are those of the source. How the source made its calls, unless noted: active means hit-call score of the fitted dose curve at least 0.9, where 1 is the maximum; inconclusive means response in the unintended direction; inactive means score below 0.9.
# Biological target: Estrogen receptor (Homo sapiens) (UniProt P03372)
# Assay: OT_ERa_GFPERaERE_0480: Odyssey Thera (OT) 8-hour HeLa Transcription Induction Assay for Estrogen Receptor (AID 2283381; active means hit-call score of the fitted dose curve at least 0.9, where 1 is the maximum; inactive means score below 0.9)
# Outline: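 Fluorescent reporter signal, imaged by microscopy and scored with image-analysis algorithms, was taken 8 h after chemical dosing of HeLa cells; activity was fitted upward relative to DMSO.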
# Estrogen receptor (Homo sapiens), sequence (P03372 whole entry, looked up): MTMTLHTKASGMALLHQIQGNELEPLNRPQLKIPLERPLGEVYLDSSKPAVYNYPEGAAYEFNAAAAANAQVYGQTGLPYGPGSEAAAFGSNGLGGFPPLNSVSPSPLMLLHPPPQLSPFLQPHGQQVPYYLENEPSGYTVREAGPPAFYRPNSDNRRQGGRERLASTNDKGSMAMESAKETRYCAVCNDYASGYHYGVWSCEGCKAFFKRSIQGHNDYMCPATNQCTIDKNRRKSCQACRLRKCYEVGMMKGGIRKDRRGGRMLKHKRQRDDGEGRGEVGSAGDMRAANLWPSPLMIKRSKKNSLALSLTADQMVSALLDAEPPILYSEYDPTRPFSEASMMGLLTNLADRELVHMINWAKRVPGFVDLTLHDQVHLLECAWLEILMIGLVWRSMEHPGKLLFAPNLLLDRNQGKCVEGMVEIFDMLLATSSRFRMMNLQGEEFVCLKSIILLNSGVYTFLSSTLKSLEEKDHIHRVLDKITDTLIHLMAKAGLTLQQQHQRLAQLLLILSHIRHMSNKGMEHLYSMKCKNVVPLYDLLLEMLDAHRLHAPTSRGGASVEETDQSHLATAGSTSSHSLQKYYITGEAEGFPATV
row,Compound,outcome
1,CC(C)(C)C(=O)c1ccccc1,inactive
2,CN(C)CCCN,inactive
3,CC(=O)C=CC1=C(C)CCCC1(C)C,inactive
4,CC(=O)OCCC(C)CC(C)(C)C (centres undefined),inactive

# Biological target: Bile acid receptor (Homo sapiens) (UniProt Q96RI1)
# Sequence (Q96RI1 whole entry, looked up): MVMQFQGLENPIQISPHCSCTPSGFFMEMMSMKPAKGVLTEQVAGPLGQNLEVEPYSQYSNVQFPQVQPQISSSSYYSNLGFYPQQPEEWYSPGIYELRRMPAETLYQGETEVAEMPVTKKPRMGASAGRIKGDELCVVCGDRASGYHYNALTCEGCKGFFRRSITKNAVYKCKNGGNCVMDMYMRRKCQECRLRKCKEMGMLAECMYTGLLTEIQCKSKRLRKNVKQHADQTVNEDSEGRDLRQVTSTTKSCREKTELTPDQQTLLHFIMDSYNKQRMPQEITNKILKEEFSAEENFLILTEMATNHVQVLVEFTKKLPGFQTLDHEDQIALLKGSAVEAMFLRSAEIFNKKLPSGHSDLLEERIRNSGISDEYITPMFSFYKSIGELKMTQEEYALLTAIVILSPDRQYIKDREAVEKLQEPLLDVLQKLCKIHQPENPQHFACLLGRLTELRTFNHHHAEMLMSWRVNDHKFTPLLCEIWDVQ
# Assay: OT_FXR_FXRSRC1_0480: Odyssey Thera (OT) 8-hour HEK293T Protein-Complementation Assay for Farnesoid X receptor/SRC-1 Co-activator (AID 2283383)
# Outline: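 Human kidney HEK293T cells carried FXR/SRC-1 fragment-complementation constructs. Compounds were added and incubated 8 h. Reporter reassembly upon receptor–co-activator interaction was then quantified by fluorescence, with curves fitted in the positive direction relative to DMSO.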
Compound,outcome,AC50
O=C1NC(=O)c2ccccc21,inactive,
COc1cc(C(C)(C)C)c(O)c(C(C)(C)C)c1,,67 µM (active)
CC(C)=CCCC(C)CC=O (centres undefined),inactive,
CC(=O)C=CC1=C(C)CCCC1(C)C,inactive,

# Biological target: Bile acid receptor (Homo sapiens) (UniProt Q96RI1)
# Assay: OT_FXR_FXRSRC1_1440: Odyssey Thera (OT) 24-hour HEK293T Protein-Complementation Assay for Farnesoid X receptor/SRC-1 Co-activator (AID 2283384)
# Outline: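 Compounds are applied to human kidney HEK293T cells expressing bait and prey fused to reporter protein fragments; after 24 h, reconstituted reporter fluorescence is measured. Activity is fitted as signal gain over DMSO.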
row,Compound,outcome
1,O=C1NC(=O)c2ccccc21,inactive
2,CN(C)CCCN,inactive
3,COc1cc(C(C)(C)C)c(O)c(C(C)(C)C)c1,inactive
4,CC(C)=CCCC(C)CC=O (centres undefined),inactive
5,CC(=O)OCCC(C)CC(C)(C)C (centres undefined),inactive

# Biological target: Retinoic acid receptor RXR-alpha (Homo sapiens) (UniProt P19793)
# Sequence (P19793 whole entry, looked up): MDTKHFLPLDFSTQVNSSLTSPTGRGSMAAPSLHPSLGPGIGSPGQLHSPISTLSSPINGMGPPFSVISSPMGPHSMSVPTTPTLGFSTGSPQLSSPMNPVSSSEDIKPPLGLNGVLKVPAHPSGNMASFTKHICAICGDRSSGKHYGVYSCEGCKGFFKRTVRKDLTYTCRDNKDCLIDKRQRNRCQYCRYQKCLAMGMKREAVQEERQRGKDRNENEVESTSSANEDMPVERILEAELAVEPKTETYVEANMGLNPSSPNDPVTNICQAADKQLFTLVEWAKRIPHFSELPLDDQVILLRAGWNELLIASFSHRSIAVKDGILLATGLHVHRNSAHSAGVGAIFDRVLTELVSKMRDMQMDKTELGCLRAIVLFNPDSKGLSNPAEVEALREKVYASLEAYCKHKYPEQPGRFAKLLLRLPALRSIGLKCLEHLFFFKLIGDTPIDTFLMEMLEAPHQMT
# Assay: OT_NURR1_NURR1RXRa_0480: Odyssey Thera (OT) 8-hour HEK293T Protein Complementation Assay for Nurr1/retinoid X receptor (RXR) (AID 2283385)
# Outline: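 8 h compound exposure, HEK293T; Nurr1/RXRα fragment complementation; fluorescence intensity; positive fitting direction vs DMSO baseline.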
Compound,outcome,AC50
CC(C)(C)C(=O)c1ccccc1,inactive,
O=C1NC(=O)c2ccccc21,inactive,
CC1CC(OC(=O)c2ccccc2O)CC(C)(C)C1 (centres undefined),,92.8 µM (active)
NC(=O)NC1NC(=O)NC1=O (centres undefined),inactive,
CSc1nc(NC2CC2)nc(NC(C)(C)C)n1,inactive,
CCCC1CCC(=O)O1 (centres undefined),inactive,
CC(C)=CCCC(C)CC=O (centres undefined),inactive,
CC(=O)C=CC1=C(C)CCCC1(C)C,,50 µM (active)
NCCCCCCN,inactive,
Cc1ccc(O)c(C(C)(C)C)c1,,50 µM (active)
CCCCCCCCCCCCN,,11 µM (active)
